Experimental data as given in PubChem BioAssay.

experiment: optical density shifts of acrAB sulA E. coli – strain DRC41, OD650, 48 h, E. coli filamentation inducer project, primary screen (AID 1152); conditions: higher = more signal, called active from +8 up or from −8 down;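 note: E. coli MC1000 strain DRC41 lacking acrAB efflux pump and sulA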

z-score, inactive:
CC1CC/C=C\[C@H]2OC34C=CCN(C(C)C)C(=O)[C@H]3N(C(C)CO)C(=O)[C@@H]4C2C(=O)O1 (some centres undefined) 1.9
[N-]=[N+]=NCc1ccccc1C[C@]1(C(=O)N2CCCCC2)COC(c2ccc(OCCCO)cc2)=N1 2.89
O=C1NC(=O)C2C1C=CC(C(O)c1ccc(F)cc1)N2Nc1ccc(Cl)cc1Cl (centres undefined) -1.89
O=C(NCC(F)(F)F)[C@@H]1c2ccccc2C(=O)N(Cc2cc(C(F)(F)F)cc(C(F)(F)F)c2)[C@H]1c1ccc(CO)cc1 0.648
C=CCNC(=O)[C@H]1[C@@H]2C(=O)O[C@@H](c3ccccc3)[C@@H](c3ccccc3)N2[C@@H](c2ccc(O)cc2)[C@]12C(=O)N(C(=O)OCCOC)c1ccc(C#Cc3ccc(OC)cc3)cc12 -0.983
COCCOC(=O)N1C(=O)[C@@]2(c3cc(C#CCNC(N)=O)ccc31)[C@H](C(N)=O)[C@H]1C(=O)O[C@H](c3ccccc3)[C@H](c3ccccc3)N1[C@@H]2c1ccc(O)cc1 0.989
CC(C)(C)OC(=O)CC[C@@]1(C(N)=O)N=C(c2ccc(OCCCO)cc2)O[C@@H]1c1ccccc1CN=[N+]=[N-] -0.216
COC(=O)[C@@]1(Cc2ccc(F)cc2)[C@H]2c3cc(C(=O)N(C)C)n(CCF)c3C[C@H]2CN1C(=O)c1ccccc1 1.28
COc1ccc(C(=O)Nc2cccc(CN3C(=O)[C@]4(O[C@H](CC(=O)N(CCO)Cc5ccccc5)[C@@H]([Si](C)(C)c5ccc(OC)cc5)[C@@H]4C)c4ccccc43)c2)cc1 0.556
